Records with an inconclusive call do not appear. Calls of active or inactive are those of the source. Unless noted, calls come from the whole dose curve; as a rule, active = well fitted curve in the direction sought with a large enough effect; inconclusive = small, poorly fitted or top-dose-only effect, or another doubt; inactive = no such curve, though single readings can be large; an effect the other way counts as inactive or inconclusive.
Legend:
[1] = molecular target: Voltage-gated inwardly rectifying potassium channel KCNH2 (Homo sapiens) (UniProt Q12809); assay: qHTS Assay for Small Molecule Inhibitors of the Human hERG Channel Activity (AID 588834);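 note: lower thallium flux fluorescence means stronger hERG block; nearly all actives have a fitted effect of over 50% in size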; note: potency is the fitted concentration of half-maximal effect
Summary of the method: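 Blockade is seen as reduced FluxOR thallium-flux fluorescence in U2OS cells expressing hERG from a BacMam construct, in Opti-MEM with 2% FCS. Concentration-response data fitted to the Hill equation for AC50.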

[2] = molecular target: Luciferin 4-monooxygenase (Photinus pyralis) (UniProt P08659); assay: Biochemical firefly luciferase enzyme assay for NPC (AID 624030);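 note: purified P. pyralis luciferase at 10 nM with luciferin and ATP substrate; nearly all actives have a fitted effect of over 70% in size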
Summary of the method: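 Direct inhibition of firefly luciferase enzyme (10 nM final, 50 mM Tris Acetate) assessed by luminescence within 5 minutes. Percent activity scaled between DMSO and PTC124 positive control, with concentration-effect curves classified by fit quality and response.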

[3] = S16 Schwann cell PMP22 intronic element firefly luciferase assay (AID 624032); note: nearly all actives have a fitted effect of over 30% in size; note: potency is the fitted concentration of half-maximal effect
Summary of the method: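 Luciferase reporter of PMP22 intronic-element expression in stably transfected S16 rat Schwann cells, read by ONE-Glo luminescence after 24 h compound exposure at 37 C. Activity scaled between DMSO (0%) and positive-control PTC124; concentration-effect curves quality-classified.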

[4] = S16 Schwann cell PMP22 intronic element beta-lactamase assay (AID 624044; calls by dose curve; note: nearly all actives have a fitted effect of over 15% in size)
Summary of the method: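 Rat S16 Schwann cells with beta-Lac driven by a PMP22 intronic element, compound-treated 24 h at 37 °C. LiveBLAzer FRET B/G read: 460 nm normalized to potassium clavulanate vs DMSO; 535 nm FRET as viability; concentration-effect curves classified.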

[5] = Cytotoxicity counterscreen for NFkB agonists and antagonists (AID 624476); note: potency is the fitted concentration of half-maximal effect
[6] = qHTS Assay for Identification of Small Molecule Agonists for NFkB Signaling Pathway. (AID 624478)
Summary of the method: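 NFkB-bla ME-180 cells (beta-lactamase reporter under NFkB response element) were plated overnight, treated with compound plus TNF alpha at 10 pM final (its EC50) for 5 hrs at 37 C, then loaded with LiveBLAzer substrate for 2 hrs.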

[7] = Cell Proliferation Assay against the TMD8 Cell Line (AID 651645); settings: TMD8 DLBCL cell line proliferation/viability; at 46.1 µM (top of the series) unless noted;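 note: cells exposed to compound for 48 h before reading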
Summary of the method: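 Cell viability of the ABC DLBCL line TMD8 is measured by CellTiter-Glo luminescence following a 48-hour incubation with compound. Percent activity uses DMSO as 100% and 9.2 uM bortezomib (final) as 0%.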

[8] = Cell Proliferation Assay against the HBL1 Cell Line (AID 651646); settings: HBL1 DLBCL cells; at 46.1 µM (top of the series) unless noted;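 note: cells exposed to compound for 48 h before reading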
Summary of the method: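 Luminescent ATP read-out (CellTiter-Glo) after 48 h compound exposure of HBL1 cells at 37 °C; percent activity was scaled between DMSO as 100% and 9.2 uM bortezomib (final) as 0%.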

[9] = S16 Schwann cell viability assay (CellTiter-Glo assay) (AID 624031);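 note: native untransfected S16 rat Schwann cells; cellular ATP luminescence as a viability measure; nearly all actives have a fitted effect of over 70% in size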
Summary of the method: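 Following overnight culture in 10% FBS DMEM, parental S16 rat Schwann cells are dosed for 24 h at 37 °C. Viability is read as CellTiter-Glo luminescence and expressed as % activity relative to DMSO (0%) and no-cell wells.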

[10] = molecular target: Glutaminase kidney isoform, mitochondrial (Homo sapiens) (UniProt O94925); assay: qHTS for Inhibitors of Glutaminase (GLS): LOPAC Validation (AID 624146); note: nearly all actives have a fitted effect of over 60% in size; note: potency is the fitted concentration of half-maximal effect
Summary of the method: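 Coupled fluorescence readout: glutamate oxidase/HRP/Amplex Red detect glutamate formed by hKGA from L-glutamine (1 mM solution added). Buffer 45 mM KH2PO4 pH 8.2, 0.02% Tween-20; reads at t0 and 30 min RT.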

[11] = qHTS of Trypanosoma Brucei Inhibitors: LOPAC Validation (AID 624147)
Summary of the method: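 Glycolytic pyruvate kinase of T. brucei was incubated with substrate, test compound and 130 uM ADP for 45 minutes at room temperature. Luminescent Kinase-Glo Plus signal was measured after 10 minutes.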

[12] = molecular target: Glucagon-like peptide 1 receptor (Homo sapiens) (UniProt P43220); assay: qHTS of GLP-1 Receptor Agonists: LOPAC Validation (AID 624148);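 note: luminescence from a luciferase reporter switched on by cAMP; higher luminescence signal means agonism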
Summary of the method: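 Agonism scored as increased luciferase luminescence driven by cAMP in HEK293 clones carrying GLP-1R. Cells settled 12 hours, received compound for 4-6 hr at 37 deg C, 5% CO2, and were read after 12 min detection reagent at RT.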

[13] = qHTS of Nrf2 Activators: LOPAC Validation (AID 624149)
Summary of the method: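 AREc32 cells carrying an ARE-driven firefly luciferase were grown overnight in OPTI-MEM with 5% FBS, then exposed to compounds for 24 hr at 37 deg C. Luciferase signal was read after 30 min with Steady-Glo at RT.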

[14] = HTS Assay for Allosteric Antagonists of the Human D2 Dopamine Receptor: Hit Validation in HTRF (AID 624455);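 note: stable D1 dopamine receptor cell line scored for blocking the D1 response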
Summary of the method: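 Hits were examined in an HTRF assay using cells stably expressing the D1 dopamine receptor, scoring inhibition of the D1-mediated response. The preceding primary screen tracked calcium flux after an EC80 dopamine addition in force-coupled, inducible Hek293 Trex D2 cells.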

[15] = molecular target: Tumor susceptibility gene 101 protein (Homo sapiens) (UniProt Q99816); assay: qHTS Assay for Iinhibitors of HIV-1 Budding by Blocking the Interaction of PTAP/TSG101: Hit Validation (AID 651600); settings: PTAP peptide/TSG101 UEV interaction, biochemical assay; note: potency is the fitted concentration of half-maximal effect; nearly all actives have a fitted effect of over 70% in size
Summary of the method: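 Measuring PTAP–Tsg101 interaction by FP: protein at 10 uM and fluorescent peptide at 50 nM (final), buffer 10 mM HEPES pH 7.5 with 0.15 M NaCl, 3 mM EDTA, 0.1 mM TCEP, 0.01% Tween 20; 20 min incubation, r.t.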

[16] = qHTS Assay for Identification of Small Molecule Antagonists for NFkB Signaling Pathway. (AID 624479; calls by dose curve;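 note: pathway stimulated with TNF alpha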)

Glucagon-like peptide 1 receptor (Homo sapiens), sequence (P43220 whole entry, looked up): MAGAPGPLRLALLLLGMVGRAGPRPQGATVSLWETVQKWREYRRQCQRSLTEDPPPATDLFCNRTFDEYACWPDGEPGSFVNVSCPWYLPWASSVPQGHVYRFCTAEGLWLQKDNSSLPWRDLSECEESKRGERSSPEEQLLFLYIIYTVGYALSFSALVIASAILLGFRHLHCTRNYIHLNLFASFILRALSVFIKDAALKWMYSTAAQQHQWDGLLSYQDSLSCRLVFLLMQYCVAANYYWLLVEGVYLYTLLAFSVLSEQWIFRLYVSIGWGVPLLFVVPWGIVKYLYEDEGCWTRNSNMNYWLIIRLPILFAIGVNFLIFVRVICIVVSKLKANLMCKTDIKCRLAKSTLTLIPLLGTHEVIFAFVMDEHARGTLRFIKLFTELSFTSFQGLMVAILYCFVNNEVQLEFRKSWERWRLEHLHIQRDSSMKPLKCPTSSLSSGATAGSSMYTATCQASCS
Voltage-gated inwardly rectifying potassium channel KCNH2 (Homo sapiens), sequence (Q12809 whole entry, looked up): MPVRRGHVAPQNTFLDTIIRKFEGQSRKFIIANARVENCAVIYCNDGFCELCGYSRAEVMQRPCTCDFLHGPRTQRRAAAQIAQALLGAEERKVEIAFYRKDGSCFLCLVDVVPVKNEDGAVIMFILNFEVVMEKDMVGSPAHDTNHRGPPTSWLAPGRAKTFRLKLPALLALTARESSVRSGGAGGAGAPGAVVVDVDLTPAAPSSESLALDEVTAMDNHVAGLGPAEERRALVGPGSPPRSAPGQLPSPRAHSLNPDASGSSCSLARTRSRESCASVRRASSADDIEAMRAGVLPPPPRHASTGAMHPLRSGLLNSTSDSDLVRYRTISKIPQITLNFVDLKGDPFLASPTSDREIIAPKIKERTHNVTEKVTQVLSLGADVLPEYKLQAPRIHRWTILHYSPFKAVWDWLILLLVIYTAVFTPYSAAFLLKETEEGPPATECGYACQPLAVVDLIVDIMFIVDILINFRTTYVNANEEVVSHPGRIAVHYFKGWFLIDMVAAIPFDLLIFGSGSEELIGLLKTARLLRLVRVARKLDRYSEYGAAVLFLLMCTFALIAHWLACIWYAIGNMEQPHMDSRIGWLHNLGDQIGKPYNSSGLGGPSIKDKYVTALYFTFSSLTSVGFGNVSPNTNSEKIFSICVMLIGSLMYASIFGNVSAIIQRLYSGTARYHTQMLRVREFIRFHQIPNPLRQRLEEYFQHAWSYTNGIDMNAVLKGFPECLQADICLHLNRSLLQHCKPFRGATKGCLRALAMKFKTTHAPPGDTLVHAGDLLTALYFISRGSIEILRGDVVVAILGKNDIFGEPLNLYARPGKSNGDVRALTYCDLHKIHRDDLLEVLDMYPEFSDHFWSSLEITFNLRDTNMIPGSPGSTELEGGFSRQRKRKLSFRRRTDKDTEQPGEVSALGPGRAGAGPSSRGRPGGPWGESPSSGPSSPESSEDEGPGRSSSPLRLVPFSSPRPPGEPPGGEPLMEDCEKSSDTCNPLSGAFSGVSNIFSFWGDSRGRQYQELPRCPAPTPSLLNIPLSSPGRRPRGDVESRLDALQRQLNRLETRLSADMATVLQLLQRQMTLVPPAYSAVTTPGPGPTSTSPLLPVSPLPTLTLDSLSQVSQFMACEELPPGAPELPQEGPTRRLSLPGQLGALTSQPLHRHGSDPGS
Glutaminase kidney isoform, mitochondrial (Homo sapiens), sequence (O94925 whole entry, looked up, canonical isoform): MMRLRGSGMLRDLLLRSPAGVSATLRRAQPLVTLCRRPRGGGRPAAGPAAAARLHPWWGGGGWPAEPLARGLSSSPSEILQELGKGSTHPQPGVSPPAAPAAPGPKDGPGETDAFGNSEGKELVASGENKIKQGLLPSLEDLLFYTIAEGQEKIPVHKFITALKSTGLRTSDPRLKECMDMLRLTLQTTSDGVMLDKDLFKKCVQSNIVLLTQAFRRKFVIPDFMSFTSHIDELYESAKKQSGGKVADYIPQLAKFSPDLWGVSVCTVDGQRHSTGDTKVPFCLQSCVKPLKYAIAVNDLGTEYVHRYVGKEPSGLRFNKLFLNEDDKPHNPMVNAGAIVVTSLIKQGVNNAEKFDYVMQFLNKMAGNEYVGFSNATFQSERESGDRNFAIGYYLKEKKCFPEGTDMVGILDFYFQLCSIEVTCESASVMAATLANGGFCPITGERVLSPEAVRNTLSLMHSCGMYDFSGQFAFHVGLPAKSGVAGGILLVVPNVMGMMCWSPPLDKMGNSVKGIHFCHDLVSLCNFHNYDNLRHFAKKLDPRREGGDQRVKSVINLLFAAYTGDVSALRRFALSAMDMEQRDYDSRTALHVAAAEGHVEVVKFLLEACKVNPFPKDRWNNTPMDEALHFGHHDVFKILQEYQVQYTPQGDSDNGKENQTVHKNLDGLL
Luciferin 4-monooxygenase (Photinus pyralis), sequence (P08659 whole entry, looked up): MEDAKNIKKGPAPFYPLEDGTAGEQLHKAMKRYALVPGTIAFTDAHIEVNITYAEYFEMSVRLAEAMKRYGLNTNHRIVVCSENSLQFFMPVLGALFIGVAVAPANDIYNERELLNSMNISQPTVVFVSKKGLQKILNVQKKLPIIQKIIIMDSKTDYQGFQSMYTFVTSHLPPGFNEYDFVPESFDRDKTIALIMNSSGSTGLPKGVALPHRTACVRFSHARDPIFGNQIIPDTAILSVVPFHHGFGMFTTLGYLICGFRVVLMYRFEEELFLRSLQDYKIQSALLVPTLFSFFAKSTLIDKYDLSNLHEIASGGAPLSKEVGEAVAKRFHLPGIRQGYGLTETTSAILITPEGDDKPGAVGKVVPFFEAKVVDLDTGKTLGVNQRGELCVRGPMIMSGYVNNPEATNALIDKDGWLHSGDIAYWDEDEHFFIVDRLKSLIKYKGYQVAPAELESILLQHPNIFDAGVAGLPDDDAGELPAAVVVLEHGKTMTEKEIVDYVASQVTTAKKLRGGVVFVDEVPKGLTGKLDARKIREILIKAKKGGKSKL
Tumor susceptibility gene 101 protein (Homo sapiens), sequence (Q99816 whole entry, looked up): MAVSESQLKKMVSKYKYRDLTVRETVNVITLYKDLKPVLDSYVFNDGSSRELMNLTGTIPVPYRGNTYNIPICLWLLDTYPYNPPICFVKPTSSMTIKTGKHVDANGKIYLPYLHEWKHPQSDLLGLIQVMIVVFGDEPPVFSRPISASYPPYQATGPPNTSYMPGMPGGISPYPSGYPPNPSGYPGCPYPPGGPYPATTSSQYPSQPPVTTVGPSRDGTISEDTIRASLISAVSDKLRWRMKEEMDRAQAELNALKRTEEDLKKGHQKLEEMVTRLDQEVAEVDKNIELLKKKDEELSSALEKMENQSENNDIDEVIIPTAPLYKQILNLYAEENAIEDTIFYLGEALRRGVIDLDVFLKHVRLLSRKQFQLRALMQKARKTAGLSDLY

CC(=O)OCC(CCn1cnc2cnc(N)nc21)COC(C)=O
inactive: Potency [1] | Potency [2] | Potency [3]

CS(=O)(=O)CCNCc1ccc(-c2ccc3ncnc(Nc4ccc(OCc5cccc(F)c5)c(Cl)c4)c3c2)o1
active: Potency [5] 23.5 µM
3.03%: viability, percent of control [8]
inactive: Potency [1] | Potency [2] | Potency [3] | Potency [4] | outcome [6]
0.834%: viability (% of control) [7]

CCOC(=O)Nc1ccc(NCc2ccc(F)cc2)nc1N
inactive: Potency [2] | Potency [9] | Potency [4] | Potency [11] | Potency [12] | outcome [13]
active: Potency [1] 14.1 µM | Potency [10] 12.6 µM

OCCN(CCO)c1nc(N2CCCCC2)c2nc(N(CCO)CCO)nc(N3CCCCC3)c2n1
active: Potency [3] 10.2 µM | Potency [15] 18.3 µM
inactive: Potency [1] | Potency [2] | Potency [10] | Potency [11] | Potency [12] | Potency [14]

CN1CCN(C2=Nc3cc(Cl)ccc3Nc3ccccc32)CC1
inactive: Potency [4] | Potency [10] | Potency [11] | Potency [12]

CCCNCC(O)COc1ccccc1C(=O)CCc1ccccc1 (stereo not given)
active: Potency [3] 25.6 µM
inactive: Potency [2] | Potency [11] | Potency [12] | outcome [13] | Potency [14]

CNCCCC12CCC(c3ccccc31)c1ccccc12
active: Potency [3] 32.2 µM
inactive: Potency [2] | Potency [10] | Potency [11] | Potency [12] | outcome [13]

O=C(C1CCCCC1)N1CC(=O)N2CCc3ccccc3C2C1 (stereo not given)
inactive: Potency [1] | Potency [10] | Potency [11] | Potency [12]

Fc1ccc([C@@H]2CCNC[C@H]2COc2ccc3c(c2)OCO3)cc1
inactive: Potency [10] | Potency [11] | Potency [12] | outcome [13]

CN1CCN(CCCN2c3ccccc3Sc3ccc(Cl)cc32)CC1
inactive: Potency [2] | Potency [11] | Potency [12] | outcome [13]

COc1ccc(CCN(C)CCCC(C#N)(c2ccc(OC)c(OC)c2)C(C)C)cc1OC (stereo not given)
inactive: Potency [2] | Potency [9] | Potency [3] | Potency [10] | outcome [13] | Potency [5] | outcome [6] | Potency [16]

CCC1(C)CC(=O)NC1=O (stereo not given)
inactive: Potency [1] | Potency [11] | Potency [12] | outcome [13]

Cc1cc(C(C)(C)C)cc(C)c1CC1=NCCN1
inactive: Potency [2] | Potency [3] | Potency [10] | Potency [11] | Potency [12] | outcome [13] | Potency [14]

CC1COc2c(N3CCN(C)CC3)c(F)cc3c(=O)c(C(=O)O)cn1c23 (stereo not given)
inactive: Potency [1] | Potency [10] | Potency [11] | Potency [12] | outcome [13]

Source: PubChem BioAssay (NCATS)
